# Source: PubChem
# The list is not random: actives were taken first. Their share in the collection is about 3%.
# KAT2A inh: qHTS Assay for Inhibitors of GCN5L2. Histone acetyltransferase KAT2A (Homo sapiens), Q92830. Potency, µM (highest dose often 58.9 µM), for the others: at the highest dose activity change, negative = inhibition, usual class: inhibitors. GCN5L2 HAT assay, ThioGlo1 CoA-SH fluorescence. 390,000 compounds, 0.21% hits
#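 Compounds, pin-transferred from DMSO stocks, meet 20nM GCN5L2 for 15 min before the reaction begins with H3(1-25) peptide (75uM) and acetyl-CoA (70uM). Thiol-reactive ThioGlo1 reports CoA release over 20 min at room temperature.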
# VDR inhibitor: Inhibitors of the vitamin D receptor (VDR): qHTS; VDR-SRC2-3 peptide fluorescence polarization, 2 h; 400,000 compounds, 0.93% hits; Vitamin D3 receptor (Homo sapiens), P11473; Potency, µM, for inactives: max response, negative = inhibition, usual class: inhibitors; AID 504847, 2011
# Target sequence (P11473 whole entry, looked up): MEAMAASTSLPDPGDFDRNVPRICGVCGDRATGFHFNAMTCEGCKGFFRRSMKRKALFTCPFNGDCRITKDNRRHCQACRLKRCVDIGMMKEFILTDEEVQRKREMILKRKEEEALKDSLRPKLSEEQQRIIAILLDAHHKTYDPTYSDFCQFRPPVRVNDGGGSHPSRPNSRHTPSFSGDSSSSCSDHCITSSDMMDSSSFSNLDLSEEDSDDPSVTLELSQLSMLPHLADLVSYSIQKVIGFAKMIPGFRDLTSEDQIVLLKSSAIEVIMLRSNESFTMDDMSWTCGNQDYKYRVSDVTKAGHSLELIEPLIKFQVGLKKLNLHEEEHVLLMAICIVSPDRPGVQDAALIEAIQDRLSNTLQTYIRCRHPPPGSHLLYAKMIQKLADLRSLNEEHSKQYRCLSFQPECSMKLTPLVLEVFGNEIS
#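 Fluorescence polarization assay measuring small-molecule disruption of VDR binding to the coregulator peptide SRC2-3. Compounds were pin-transferred (23 nl) into the reagent mix and incubated 2 h at room temperature before reading.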
# PLK1 PBD block: qHTS for Inhibitors of PLK1-PDB (polo-like kinase 1 - polo-box domain): Primary Screen; AID 720504, 2013; Serine/threonine-protein kinase PLK1 (Homo sapiens), P53350; Plk1 PBD binding of FITC phosphopeptide, fluorescence polarization; 360,000 compounds, 2.8% hits; Potency, µM, for the others: max response, negative = inhibition, usual class: inhibitors; further: series mostly up to about 57 µM; nearly all actives have a fitted effect of over 65% in size
# 12-LOX inh: Primary qHTS assay for inhibitors of human arachidonate 12S-lipoxygenase (ALOX12): Round 2 | purified 12hLO, xylenol orange hydroperoxide absorbance | Potency, µM (titrated, usually from 108 µM), for the others: at the top dose activity change, negative = inhibition, most hits filed as inhibitors | 580,000 compounds, 1.1% hits
#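 Purified human 12hLO (150 nM final) in 25 mM Hepes, 0.01% Triton X-100, pH 7.0 was preincubated 15 min at room temperature with compound. Then 40 uM arachidonic acid was added, 30 min. Hydroperoxide was read by Fe-XO absorbance ratio 573/405 nm.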
# * marks the source's active call; other numbers are inactive results; ? = inconclusive; . = no result given; [ ] = remark or other dose. The call rests on the fitted dose curve; in most records, active means well fitted curve in the direction sought with a large enough effect; inconclusive means small, poorly fitted or top-dose-only effect, or another doubt; inactive means no such curve, though single readings can be large; an effect the other way counts as inactive or inconclusive. On the % scale 0 is the no-effect control and ±100 the full control effect; potency means the concentration at half of the fitted maximal effect.
SMILES,KAT2A inh,VDR inhibitor,PLK1 PBD block,12-LOX inh
O=C(c1cc2cc(Cl)ccc2[nH]1)N1CCN(C(=O)c2ccco2)CC1,-1%,?,-24%,45µM*
CCOc1ccc(S(=O)(=O)Nc2cc(SCC(=O)O)c(O)c3ccccc23)cc1,19%,18µM*,1.7µM*,?
CCc1ccc(CN(C)C(=O)NC(c2ccc3c(c2)OCCCO3)C(C)C)cc1 (stereo unspecified),.,.,.,-12%
O=C(OC1Cc2c(O)cc(O)cc2OC1c1cc(O)c(O)c(O)c1-c1c(C2Oc3cc(O)cc(O)c3CC2OC(=O)c2cc(O)c(O)c(O)c2)cc(O)c(O)c1O)c1cc(O)c(O)c(O)c1 (stereo unspecified),14µM*,?,.,.
O=C(O)c1cc(O)c2ccccc2c1O,.,.,.,71µM*
Cc1cc2nc3c(=O)n(C4CCCCC4)c(=O)[nH]c3nc2cc1N,-14%,?,3µM*,-17%
Cc1nn(CCc2nc(-c3ccco3)cs2)c2[nH]c(=O)cc(C(F)(F)F)c12,-20%,-82%,11µM*,7.9µM*
CCOC(=O)CNNC(=O)Nc1ccc(Cl)c(Cl)c1,2%,-23%,-5%,-14%
S=c1[nH]nc(C2CCCCC2)n1/N=C/c1ccccn1,16%,4%,?,18µM*
CCCCCC(=O)N(O)C1CC(=O)N(c2ccccc2)C1=O (stereo unspecified),-21%,20µM*,?,176%
COc1cc(CC(=O)OCc2ccccc2C#N)ccc1C,.,.,.,34%
O=c1oc2ccccc2c(NC2CCCC2)c1NS(=O)(=O)c1ccccc1,.,.,.,-26%
CC1(C)Cc2c(sc(NC(=O)c3ccccc3)c2C(=O)O)CO1,0%,-19%,13µM*,-24%
COC(=O)N(C)CC(=O)NCc1cccc(C)c1,.,.,.,-10%
Cn1c(SCCC(=O)Nc2sccc2C#N)nnc1-c1ccccc1F,.,.,.,19%
COc1ccc(C2C=C(c3ccccc3)Nc3ncnn32)cc1 (stereo unspecified),?,2%,-21%,0%
CN1CC(=O)N(c2cccnc2)Cc2c1ncnc2N1CCCCC1,.,.,.,4%[176 µM]
Cc1ccc2oc(Nc3nc(C)c(C)c(C)n3)nc2c1,2%,-21%,-5%,51%
COc1ccc(F)cc1-c1ccc(C(=O)O)cc1,.,.,.,9%[12.5 µM]
NC(=S)n1[nH]c(-c2ccc([N+](=O)[O-])cc2)c(N=Nc2cccc([N+](=O)[O-])c2)c1=O,?,?,21µM*,?
O=C(/C=C/c1ccc(-c2ccccc2Cl)o1)c1ccc(F)cc1,.,.,.,11µM*
CCc1ccc(NC(=O)c2cc(-c3ccc[nH]3)n[nH]2)cc1,.,.,.,28µM*
Cc1cccc(C)c1NC(=O)CCCCCNS(=O)(=O)c1ccccc1,-5%,-6%,24µM*,5%
Nc1[nH]c(C(=O)c2ccccc2)c(-c2ccc(Br)cc2)c1C(=O)c1cccs1,.,.,?,40µM*
CC1(C)C(=O)C2(CCCCC2)C(=O)OC1c1ccc(Br)cc1 (stereo unspecified),.,.,.,2%
SMILES,KAT2A inh,VDR inhibitor,PLK1 PBD block,12-LOX inh
C/C(=N\NC(=S)NC1CCCCC1)c1ccc(OC(F)F)cc1OC(F)F,-14%,7%,-2%,28µM*
Cc1ccc2cc(C(=O)NCCN(C(C)C)C(C)C)[nH]c2c1,.,.,.,-30%
Cc1cc(C=C(C#N)C#N)c(C)n1-c1ccncc1,.,.,.,-41%
COc1ccc(CN(C)Cc2c(O)ccc3cc(Br)ccc23)cc1OC,-6%,-2%,?,28µM*
Cc1ccc(C(=O)NC(=S)NNC(=O)c2ccccc2[N+](=O)[O-])cc1,-6%,?,?,32µM*
O=C(O)CCC(=O)NNC(=O)c1ccc([N+](=O)[O-])cc1,1%,?,24µM*,10%
COc1ccc([C@H]2CC(=O)C[C@@H](CCn3cc(-c4ccccc4)nn3)O2)cc1,.,.,-7%,10µM*
Cc1cccc(NC(=O)C(NS(=O)(=O)c2ccc3c(c2)CCC(=O)N3)c2ccccc2)n1 (stereo unspecified),-1%,-7%,13µM*,?
CC(=O)c1ccc(N2CCN(Cc3nc(-c4cccs4)no3)CC2)c(F)c1,.,.,.,8%
Cc1c(N=Cc2cc3c(cc2[N+](=O)[O-])OCO3)cccc1[N+](=O)[O-],.,89µM*,?,0%
CC(NC(=O)NCCNc1cnccn1)c1ccc(C#N)cc1 (stereo unspecified),.,.,.,-29%
COc1cc(/C=C/C(=O)c2ccc(O)cc2O)ccc1O,-10%,?,.,?
O=C(Cc1ccccc1)NC(NC(=S)Nc1cc(Cl)ccc1Cl)C(Cl)(Cl)Cl (stereo unspecified),3%,-23%,-9%,4%
COc1ccc(C2C(C(=O)OCC3CCCO3)=C(C)NC3=C2C(=O)CC(c2ccco2)C3)cc1O (stereo unspecified),-12%,-9%,-11%,8.9µM*
O=C1CCN(C(=O)C2CCN(S(=O)(=O)c3ccc4c(c3)CCC4)CC2)CCCCCCN1,.,.,.,31%
NS(=O)(=O)c1cccc(Nc2nc3ccccc3nc2NS(=O)(=O)c2ccc(Cl)cc2)c1,-23%,13%,17µM*,?
S=C1NC2=C(CCc3ccccc32)C(c2ccccc2)N1 (stereo unspecified),.,.,.,16µM*
COc1ccc(-c2nc(CC3CCN(C(=O)c4n[nH]c(=O)c5ccccc45)C3)no2)cc1 (stereo unspecified),.,.,.,53%
COc1ccc(N(C(=O)c2ccccc2)S(=O)(=O)c2cccs2)cc1,-12%,22µM*,19µM*,11%
COc1ccc2[nH]c(C(=O)NCC(=O)N3CCCCCNC(=O)CC3c3ccccc3)cc2c1 (stereo unspecified),.,.,.,8%
COc1ccc(-c2cc(C(F)(F)F)nc(SCc3cccc(C(=O)O)c3)n2)cc1,-6%,-20%,21µM*,?
COC(=O)c1ccccc1NC(=O)c1ccc(COc2ccccc2)o1,.,5%,-23%,?
CCOc1ccccc1CNC(=O)c1c(C)noc1-c1cccs1,.,.,.,14%
CC(Oc1ccccc1)C(=O)N1CCN=C1SCc1ccccc1F (stereo unspecified),-7%,4%,2%,-3%
Cc1cc2nnc(SC(C)C#N)n2c2ccccc12 (stereo unspecified),0%,-23%,21µM*,?
SMILES,KAT2A inh,VDR inhibitor,PLK1 PBD block,12-LOX inh
CCCCCC(=O)N[C@@H](Cn1cc(F)c(=O)[nH]c1=O)C(=O)O,.,.,.,6%[176 µM]
O=C(COc1ccc(F)cc1)N1CCCC(c2noc(COc3ccccc3F)n2)C1 (stereo unspecified),.,.,.,13%
N#C/C(=C/c1ccc(O)c(O)c1)c1nc2ccccc2[nH]1,6%,5%,20%,7.9µM*
O=C(c1cccc(C(F)(F)F)c1)N1CCC(c2nn(-c3ccc(Cl)cc3)c(=O)[nH]2)CC1,.,.,.,10µM*
COc1ccc(Cl)cc1NC(=S)Nc1ccccc1C,-3%,?,11µM*,?
CC(C)(C)CCNC(=O)c1cc(C2CC2)nc2ccccc12,.,.,.,-10%
O=C(CNC(=O)c1ccc(Oc2ccccc2)cc1)NNC(=O)CSc1cccc2cccnc12,.,.,.,-50%
Cc1ccc(NC(=O)CC(C)C)cc1,.,.,.,27%
O=C(NC1CCS(=O)(=O)C1)c1cc2sccc2n1Cc1ccc(Cl)cc1 (stereo unspecified),.,.,.,-28%
CCOC(=O)CSc1nc(-c2ccc(Cl)cc2)cc(C(F)(F)F)c1C#N,-4%,-26%,.,-20%
COC(CNC(=O)c1ccc2c(c1)nc(C)n2-c1cccc(C)c1)OC,-8%,-11%,30µM*,47%
O=C(CCC1CCCCC1)NCCN1C2=NC[C@H](Cc3ccccc3)N2C[C@H]1Cc1ccc(O)cc1,7%,4%,-15%,-25%
